These results are taken from PubChem BioAssay (NCI).

Holding throughout (test): NCI-60 one-dose screen, 48 h (100 = growth as untreated, 0 = no growth, -100 = all killed)
Common to all, as to settings: 10 µM unless noted

The subject of assay [1] is NCI-H23 lung.
The subject of assay [2] is NCI-H226 lung.
For assay [3], the system named is NCI-H322M lung.
Assay [4] deals with HOP-62 NSCLC.
In assay [5] the test system is NCI-H460 lung.
The test system of assay [6] is HOP-92 NSCLC.
The subject of assay [7] is NCI-H522 lung.
Assay [8] relates to A549/ATCC NSCLC.
The test system of assay [9] is 786-0 renal.
Assay [10] relates to COLO 205 colon.
Assay [11] concerns DU-145 prostate.
In assay [12] the test system is K-562 leukemia.
The test system of assay [13] is MALME-3M melanoma.
For assay [14], the system named is MDA-MB-231 breast.
The subject of assay [15] is RXF 393 renal.
Assay [16] concerns SF-268 CNS.
Assay [17] concerns SF-295 CNS.
The test system of assay [18] is SF-539 CNS.
In assay [19] the test system is UACC-257 melanoma.
Assay [20] relates to M14 melanoma.

The structures appear in SMILES notation. This is part of a sample that, as a whole, favours compounds with a hit. Of some 83,000 tested, about 20% had one in any assay.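 Negative percent growth values reflect cell death: -40 means 40% of the cells present at the start died, and -100 means all died.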 Unmarked numbers belong to inactive results. Calls of active or inactive are those of the source. How the source made its calls: active means growth percent below 10; inactive means the rest.

With `CC(=O)c1ccc(Nc2nccc(-c3ccc(Cl)cc3)n2)cc1`, the growth in assay [1] is 84.2%; in [2], 54%; in assay [3], 100%; in [4], 108%; in assay [5], 85.5%; in assay [6], 109%. Also, the growth is 90.8% in [7]; 87% in [8]; 101% in [9]; 105% in assay [10]; 102% in assay [11]; 83.9% in assay [12]. Further, the growth in [13] is 101%; in assay [14], 101%; in assay [15] it was 103%; in assay [16], 93%; in assay [17] it was 101%; in assay [18] it was 92.3%. In addition, the growth in [19] is 106%; in [20] it was 101%.
In the case of `COc1cccc(-c2cc(-c3ccc(Nc4nc(Nc5ccc(Cl)cc5)nc(Nc5ccc(Cl)cc5)n4)cc3)nc(N)c2C#N)c1`, the growth in assay [1] is 37.9%; in assay [2], 10.5%; in [3], 99.9%; in [4], 95%; in [5] it was 69%; in assay [6] it was -85.7% (active). The growth in assay [7] was 87.4%; in assay [8], 43%; in assay [9] it was 59.2%; in [10], -30.4% (active); in [11] it was 56.3%; in assay [12], 41.5%. The growth in assay [13] is -52.9% (active); in [14], -14.1% (active); in [15], -48.7% (active); in assay [16], 71%; in assay [17], 83.2%; in [18] it was 6.72% (active). For the same compound, the results for the growth in assay [19] and in assay [20] were 16.3% and 15.6%, respectively.
Take `O=C1c2c(c3c4cc(F)ccc4oc3c3[nH]c4ccccc4c23)C(=O)N1O`: the growth in [1] was 23.4%; in assay [2], 59.3%; in [3] it was 57.7%; in [4], 24.2%; in assay [5], 5.01% (active); in assay [6] it was 48.8%. Also, the growth in assay [7] is 30.5%; in assay [8] it was 54.2%; in assay [9] it was 47.6%; in [10], 57.7%; in [11], 31.8%; in [12] it was 26.1%. Besides, the growth was 28% in [13]; 57.6% in [14]; 39.9% in assay [15]; 38.7% in [16]; 55.7% in assay [17]; 2.46% (active) in [18]. Further, the growth is 75.9% in assay [19] and 28.6% in [20].
On to `CCC(C)C(N)C(=O)NC(CC(C)C)C(=O)N1CCCC1C(=O)NC(Cc1c[nH]c2ccccc12)C(=O)NC(CCCCN)C(=O)NC(Cc1c[nH]c2ccccc12)C(=O)N1CCCC1C(=O)NC(Cc1c[nH]c2ccccc12)C(=O)NC(Cc1c[nH]c2ccccc12)C(=O)N1CCCC1C(=O)NC(Cc1c[nH]c2ccccc12)C(=O)NC(CCCNC(=N)N)C(=O)NC(CCCNC(=N)N)C(N)=O` (stereo not given), for which the growth in assay [1] is 104%; in assay [2], 112%; in assay [3], 100%; in assay [4] it was 103%; in assay [5] it was 107%; in [6] it was 86.2%. Besides, the growth in [7] is 97.7%; in assay [8], 106%; in assay [9] it was 102%; in [10] it was 97.2%; in assay [11] it was 98.4%; in assay [12] it was 104%. In addition, the growth in assay [13] was 122%; in [14] it was 116%; in [15], 110%; in assay [16], 116%; in assay [17], 144%; in assay [18] it was 110%. For the same compound, the growth in assay [19] is 97.8%; in assay [20], 108%.
With `CCCC1Cc2cc(-n3nc(C)c4c3CC(C)(C)CC4=O)cc(NC3CCC(O)CC3)c2C(=O)N1` (stereo not given), the growth in [1] was 34.5%; in assay [2] it was 47.7%; in assay [3], 50.5%; in [4], 40.1%; in assay [5], 18%; in assay [6], -0.467% (active). The growth was 39.1% in assay [7]; 31.6% in [8]; 49.9% in [9]; 14% in assay [10]; 53.7% in assay [11]; 14.3% in assay [12]. In addition, the growth in [13] is 12.3%; in assay [14], -15.1% (active); in assay [15] it was 65.3%; in [16] it was 65.3%; in [17], 21%; in assay [18], 34.4%. Besides, the results for the growth in [19] and in assay [20] were 37.1% and 33.7%, respectively.
`CN(C)CCCN(CCC1CCCCC1)CCC1CCCCC1`: the growth is 66.4% in [1]; 94.8% in assay [2]; 80.1% in assay [3]; 64.3% in assay [4]; -2.63% (active) in [5]; 28.8% in [6]. For the same compound, the growth in assay [7] was 48.8%; in [8], 52.5%; in assay [9], 56.2%; in [10], -54.4% (active); in assay [11], 80.9%; in assay [12], 26%. The growth in assay [13] is -79.4% (active); in assay [14], 19.4%; in assay [15], 70.8%; in assay [16], 75.2%; in assay [17] it was 69.4%; in assay [18], 49.6%. Moreover, the growth was -65.3% (active) in assay [19] and -97.2% (active) in [20].
With `C(CCCSC1=NCCN1)CCSC1=NCCN1`, the growth in assay [1] was 94.8%; in assay [2], 107%; in [3] it was 113%; in assay [4], 93.1%; in assay [5] it was 110%; in assay [6] it was 41.4%. Also, the growth in assay [7] is 103%; in assay [8] it was 104%; in assay [9], 97%; in [10], 121%; in assay [11], 109%; in [12], 116%. In addition, the growth in [13] is 104%; in assay [14] it was 103%; in assay [15], 104%; in assay [16] it was 106%; in [17], 108%; in [18], 101%. The growth in [19] was 98.5%; in assay [20] it was 99.3%.
`Nc1ncc(-c2ccc3ncnc(N4CCc5cc(F)c(Cl)cc54)c3c2)cn1`: the growth is 58.8% in assay [1]; 33.6% in [2]; 25.1% in [3]; 28.7% in assay [4]; 38.8% in [5]; 11.5% in [6]. In addition, the growth in assay [7] was 44.1%; in [8], 28.5%; in assay [9], 26%; in [10], 51.5%; in assay [11], 33.4%; in [12] it was 61.4%. The growth was 53.6% in assay [13]; 30% in assay [14]; 1.88% (active) in assay [15]; 39.8% in [16]; 56.2% in assay [17]; 48.5% in assay [18]. Moreover, the growth in assay [19] is 67.6%; in assay [20], 61.1%.
